Screens from PubChem.
SW480 rerep: inducers of DNA re-replication in SW480 colon cancer cells | Potency, µM (doses to about 46.1 µM), without a hit: at the top dose re-replication activation, usual class: activators | AID 624297 | SW480 DNA re-replication, Hoechst DNA content imaging, 48 h | 340,000 tested, 1.8% active; further: % of control where 0% means no effect; nearly all actives have a fitted effect of over 55% in size
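Treated cells incubate 48 hr (37 C, 5% CO2), are stained 40 min with Hoechst, and nuclear fluorescence is enumerated; a rise in nuclei with high DNA signal marks re-replication.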
A-T KAP1 phos: potential ataxia-telangiectasia treatment | F2112 A-T fibroblasts, KAP-1 phosphorylation AlphaLISA; neocarzinostatin DNA damage 30 min before lysis | Potency, µM (series often up to 57.5 µM), without a hit: at the highest dose activation, most hits filed as activators | 320,000 tested, 0.19% active | AID 485349; further: % of control where 0% means no effect; nearly all actives have a fitted effect of over 45% in size
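hTERT-immortalized A-T patient fibroblasts (F2112), 500 cells/well in OPTI-MEM, 1% FBS, got compounds for 60 min, then NCS for 30 min at 37C. Lysates were then assayed for phospho-KAP-1 by AlphaLISA (anti-pKAP1 donor, anti-KAP1 acceptor beads), 6 hr at 25C.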
p53 reactivator: re-activators of mutant p53. Potency, µM (titrated, usually from 92.2 µM), for inactives: at the top dose activity change, positive = activation, hits mostly activators. H1299 p53-A138V BP100-luciferase reporter, luminescence, 24 h. 320,000 tested, 0.063% active. AID 504706; further: % of control where 0% means no effect; nearly all actives have a fitted effect of over 45% in size
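H1299 (p53-null), stable ts p53-A138V + BP100-Luc; 1000 cells/well, Opti-MEM/10% FBS; cpd 4 pt, 1:5; 24 h, 37 deg C, 5% CO2; detection reagent 10 min RT; luminescence.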
ELG1 genotox: induces genotoxicity in HEK293T cells with luciferase-tagged ELG1; HEK293T ELG1-luciferase reporter, luminescence, 16 h; 330,000 tested, 1.3% active; Potency, µM (doses to about 46 µM), for the others: at the top dose activity change, positive = activation, actives largely listed as activators; AID 504466; further: % of control where 0% means no effect; nearly all actives have a fitted effect of over 60% in size
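After overnight (16 hr) compound treatment at 37 °C, ELG1-luciferase HEK293T cells were lysed with ONE-Glo; luminescence quantified 30 min later at room temperature.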
MCF10A rereplic: induces DNA re-replication in MCF 10a normal breast cells | MCF 10A DNA re-replication, Hoechst nuclear intensity, 48 h | Potency, µM (highest dose often 46.1 µM), for inactives: at the top dose activity, positive = re-replication, most hits filed as activators | 350,000 tested, 2.9% active | AID 624296; further: % of control where 0% means no effect; nearly all actives have a fitted effect of over 50% in size
ELG1 DNA repair: ELG1-dependent DNA repair inhibition | 330,000 tested, 2.3% active | HEK293T ELG1-luciferase reporter, luminescence, 16 h; DNA damage induced by 5-fluorouridine | Potency, µM (series often up to 46.1 µM), inactives show at the highest dose activity change, negative = inhibition, hits mostly inhibitors; further: on the % scale 0 is the no-effect control and ±100 the full control effect; nearly all actives have a fitted effect of over 55% in size
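DMSO vehicle served as the neutral condition. Each well held 2,000 cells given 5-fluorouridine plus compound; after 16 hr at 37 °C/5% CO2, ONE-Glo was added and luciferase measured 30 min later.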
* = called active by the depositor; ? = inconclusive; / = no result shown; [ ] = remark or other dose. Most compounds without a hit are left out; they make up all but 7.1% or so of the library. The call rests on the fitted dose curve; in most records, active means well fitted curve in the direction sought with a large enough effect; inconclusive means small, poorly fitted or top-dose-only effect, or another doubt; inactive means no such curve, though single readings can be large; an effect the other way counts as inactive or inconclusive. Potency means the concentration at half of the fitted maximal effect.

SMILES	SW480 rerep	A-T KAP1 phos	p53 reactivator	ELG1 genotox	MCF10A rereplic	ELG1 DNA repair
NC(=O)c1ccc2nc(NC(=O)c3ccc(N)cc3)sc2c1	21.9%	35.5µM*	1.0%	16.3%	7.4%	?
CN1CCN(c2nc3ccccc3nc2C(C#N)S(=O)(=O)c2ccccc2)CC1 (stereo unspecified)	15.8%	-4.5%	-3.5%	-15.0%	27.9%	8.2µM*
Cc1ccc(C(=O)C(NC(=O)c2ccco2)N2CCOCC2)cc1 (stereo unspecified)	-0.9%	-3.1%	?	18.4µM*	23.5%	?
O=C(CS(=O)(=O)c1ccccc1)Nc1ncc([N+](=O)[O-])s1	-0.3%	4.4%	0.0%	-23.1%	-1.7%	-2.0%
Cc1cc(OCC(=O)OCC(=O)N(C)C2CCS(=O)(=O)C2)ccc1Cl (stereo unspecified)	-2.0%	-7.3%	2.0%	2.1%	2.2%	3.3%
NC(=O)c1ccsc1NC(=O)c1coc2ccccc2c1=O	0.2%	-0.2%	?	7.3µM*	?	?
COc1cc(/C=C2/NC(=O)N(Cc3ccccc3F)C2=O)ccc1Oc1ccc([N+](=O)[O-])cn1	-0.9%	1.2%	1.2%	7.3%	-1.0%	?
Nc1ncnc2c1ncn2[C@@H]1O[C@H](CNCc2cccc(C#Cc3ccccc3)c2)[C@@H](O)[C@H]1O	-6.8%	-10.4%	2.0%	12.2%	-7.6%	13.1%
Cc1cc(C)c2nc(/N=C(\N)NC(=O)Nc3ccccc3)nc(C)c2c1	9.2µM*	-1.2%	7.5%	-1.7%	20.6µM*	?
Nn1c(SCC(=O)Nc2ccccc2Br)nnc1-c1ccco1	-4.5%	-1.6%	-0.1%	-0.8%	-0.2%	0.8%
O=[N+]([O-])c1ccc(NN=Cc2cc(Br)ccc2O)nc1	0.731µM*	/	/	/	11.0%	/
N#C/C(=C/c1ccc([N+](=O)[O-])cc1)C(N)=O	0.4%	-3.7%	-2.4%	-0.5%	0.8%	-10.3%
COc1cccc(CNC(=O)[C@H](CCSC)NC(=O)N2CCn3c2nc2ccccc23)c1	-16.0%	1.9%	-4.4%	-8.0%	0.5%	18.3µM*
CCOC(=O)NC(C(Cl)(Cl)Cl)S(=O)(=O)c1ccccc1 (stereo unspecified)	?	?	?	13.8%	?	?
COc1ccc(C2=Nn3c(nnc3-c3ccccc3OC)SC2)cc1OC1CCOC1 (stereo unspecified)	1.03µM*	-2.0%	-1.7%	1.5%	1.3µM*	-26.9%
Cc1cc(=O)[nH]c(SCC(=O)Nc2nc(-c3ccccc3)cs2)n1	-6.0%	0.0%	8.2%	-2.1%	6.0%	?
CC(=O)N1N=C(c2ccncc2)CC1c1ccccc1O (stereo unspecified)	-2.8%	10.1%	10.6%	5.3%	2.9%	-8.2%
COc1ccc(C2=C(N)c3ccccc3C2=O)cc1	0.3%	4.7%	?	12.6µM*	1.5%	?
Cc1cc(CSc2ccccc2)ccc1NC(=O)c1ccc(Cl)c([N+](=O)[O-])c1	-6.2%	-0.7%	-11.3%	-1.5%	18.4µM*	0.7%
COc1ccc(CNCCS(=O)(=O)NN2CCOCC2)cc1	3.8%	2.8%[11.5 µM]	3.2%	2.0%	1.5%	19.1%
COc1ccc2cc(C(C)CO)ccc2c1 (stereo unspecified)	-0.4%	/	/	/	8.1%	/
CCCCCCc1cc2cc(C(=O)Nc3cccc(OC)c3)c(=O)oc2cc1O	?	8.5%	8.4%	-1.4%	?	?
Cc1cc(C(=O)N/N=C/c2ccc(-c3cccc([N+](=O)[O-])c3)o2)n[nH]1	3.9%	-6.5%	-0.1%	6.0%	6.3%	-1.1%
Cc1ccc(NS(=O)(=O)c2cccc(C(=O)Nc3cc(C)on3)c2)cc1	?	-2.2%	-0.5%	-3.5%	8.1%	20.6µM*
c1ccc2[nH]c(-c3ccc4c(c3)OCO4)nc2c1	?	/	/	/	8.7%	/
